Test results from PubChem BioAssay AID485297 (National Center for Advancing Translational Sciences (NCATS), 2010).
About 9,100 (2.8%) of roughly 320,000 compounds were called active. Inconclusive results (about 3%) are left out. The list comes from a sample in which actives are over-represented; it also holds similar structures and randomly drawn compounds. Values without a mark were called inactive. The call rests on the fitted dose curve; in most records, active means well fitted activation curve with a large enough effect; inconclusive means small, poorly fitted or top-dose-only effect; inactive means no such curve, though single readings can be large or run the other way.

Assay: qHTS Assay for Rab9 Promoter Activators; further: nearly all actives have a fitted effect of over 60% in size; on activation, negative = inhibition: % of control where 0% means no effect
Conditions: Huh7 Rab9 promoter-luciferase reporter, luminescence, 24 h; series mostly up to 9.22 µM; activation, negative = inhibition: at the top concentration
Procedure, shortened: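 Luminescence from Amplite-detected luciferase (10 minutes, ambient) reports Rab9 promoter activation. Before that, stable Rab9-luciferase Huh7 cells (1500/well, reduced-serum OP-MEM I plus 10% FBS) were exposed to compound for 24 hours at 37C.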
Potency means the concentration at half of the fitted maximal effect.

Row | Compound | activation, negative = inhibition | Potency
1 | O=C(c1cc(COc2c(F)cccc2F)on1)N1CCSCC1 | – | 3160 nM (active)
2 | CCOCc1c(C(=O)N2CCN(Cc3ccc(Br)s3)CC2)oc2ccccc12 | -5.16% | –
3 | CC(C)CN(Cc1c(O)ccc2c(=O)c(-c3ccccc3)coc12)CC(C)C | 0.55% | –
4 | O=C(C1CCC1)N1CCN(S(=O)(=O)c2ccc([N+](=O)[O-])cc2)CC1 | 11.4% | –
5 | CC(NC(=O)COC(=O)c1cc(=O)[nH]c2ccccc12)c1ccccc1 (stereo not given) | -0.707% | –
6 | COc1ccc(/C=N/Nc2nc3ccccc3c(=O)[nH]2)cc1 | – | 1580 nM (active)
7 | O=C(O[C@@H]1[C@H](Cc2ccccc2)NS(=O)(=O)[C@H]2C[C@@H]3C=C[C@]12O3)c1ccccc1Br | -9.32% | –
8 | COc1ccc(/C=C/c2noc(-c3ccccc3OC(C)=O)n2)cc1 | – | 2240 nM (active)
9 | CCN(C(=O)COC(=O)c1c(C)nn(-c2ccccc2)c1Cl)c1c(N)n(Cc2ccccc2)c(=O)[nH]c1=O | -1.95% | –
10 | CC(=O)Nc1ccc(SC[C@H](Cc2ccccc2)N2CC[C@@H](C)CCC2=O)cc1 | -2.39% | –
11 | Cn1c(-c2ccc(C(F)(F)F)cc2)cc2onc(-c3ccccc3)c2c1=O | – | 447 nM (active)
12 | O=C(Nc1ccc(C(=O)N2CCCCC2)cc1)c1cccc([N+](=O)[O-])c1 | 2.09% | –
13 | CC1(C)O[C@@H]2[C@H](O1)[C@@H](COS(=O)(=O)O)O[C@H]2n1cnc2c(=O)[nH]cnc21 | -4.21% | –
14 | O=C(c1ccc(F)cc1)N1CCC(n2nnc3ccccc32)CC1 | – | 1120 nM (active)
15 | Cc1cccc(-n2cnc(C(=O)NNC(=S)Nc3ccccc3)c2)n1 | 2.6% | –
16 | Clc1ccc(-c2cc(-c3ccccn3)on2)c(Cl)c1 | – | 100 nM (active)
17 | COc1cccc(C(O)c2nc3ccccc3n2C)c1 (stereo not given) | -1.9% | –
18 | CCN(CC)S(=O)(=O)c1ccc(N2CCOCC2)c(NC(=O)C(C)Oc2ccc(F)cc2)c1 (stereo not given) | -5.04% | –
19 | CCOc1ccc(NC(=O)c2cccc3c2C(=O)N(CC2CCCO2)C3)cc1 (stereo not given) | 13.7% | –
20 | COc1ccccc1C(CNC(=O)c1cccc(S(=O)(=O)Nc2ccc(F)cc2)c1)N(C)C (stereo not given) | -11.7% | –
21 | CCOCC(=O)NCc1ccc2c(c1)cc(C)n2C | 0.0404% | –
22 | O=C(O[C@H]1[C@H](Cc2ccccc2)NS(=O)(=O)[C@H]2C[C@@H]3C=C[C@]12O3)c1ccc([N+](=O)[O-])cc1 | -4.99% | –

Row | Compound | activation, negative = inhibition | Potency
23 | O=C(c1c(F)cccc1F)N1CCN(S(=O)(=O)c2ccc3c(c2)OCCO3)CC1 | -0.698% | –
24 | N#Cc1c(NC(=O)C2CCCO2)sc2c1CCCCC2 (stereo not given) | – | 2240 nM (active)
25 | O=C(Nc1ccnc(-c2ccncc2)n1)c1cccs1 | -2.43% | –
26 | Cc1ccc(S(=O)(=O)Nc2nc(CN3CCOCC3)nc3sc(C)c(C)c23)cc1 | 3.75% | –
27 | CC(=O)Cn1cnc2c(cnn2-c2ccccc2)c1=O | 14.2% | –
28 | COC(=O)c1cc(NS(=O)(=O)c2ccc3c(c2)c(=O)n(C)c(=O)n3C)cc(C(=O)OC)c1 | -1.46% | –
29 | COC(=O)Cc1ccc(OCC(=O)NC2CCCC2)cc1 | -2.32% | –
30 | CC1CC2C3CCC4=CC(=O)C=C[C@]4(C)[C@@]3(F)[C@@H](O)C[C@]2(C)[C@@]1(O)C(=O)CO (stereo not given in full) | 4.04% [at 46.1 µM] | –
31 | O=C(COC(=O)c1ccccc1Cl)NC1CCCCCCC1 | -4.83% | –
32 | CCc1ccc(CN(C)C(C)C(=O)Nc2ccc(S(=O)(=O)N3CCCC3)cc2)cc1 (stereo not given) | -0.394% | –
33 | O=C(Nc1ccc(NC(=O)c2ccco2)c(Cl)c1)c1cccc([N+](=O)[O-])c1 | 2.88% | –
34 | Cc1cccc(C(=O)OCC(=O)Nc2ccc(F)cc2)c1 | 0.584% | –
35 | COc1ccc(C(=O)NCCSc2ccccc2C)cc1 | – | 794 nM (active)
36 | CCOC(=O)c1c(C)[nH]c(C2=NNC(=NC(C)COC)SC2)c1C (stereo not given) | – | 1580 nM (active)
37 | COc1cccc(-c2noc(C3CCCN(C(=O)c4ccc(F)cc4)C3)n2)c1 (stereo not given) | 6.6% | –
38 | N#C/C(=C(/O)COC(=O)COc1ccc(Cl)cc1)c1nc2ccccc2[nH]1 | -0.0556% | –
39 | CN(Cc1cccs1)C(=O)CN1C(=O)c2ccccc2S1(=O)=O | 22.4% | –
40 | O=C(c1cc(-c2ccccc2O)on1)N1CCCC1 | – | 3980 nM (active)
41 | COCCN1CCN(C(=O)c2cc(COc3ccc(F)cc3Cl)on2)CC1 | 4.22% | –
42 | COC(=O)CSc1nnc(-c2cccnc2)o1 | -5.2% | –
43 | COc1ccc(NC(=S)N2CCCC(CO)C2)c(OC)c1 (stereo not given) | -2.36% | –
44 | COc1ccccc1-c1oc2ccccc2c1C#CCCCCO | -1.32% | –

Row | Compound | activation, negative = inhibition | Potency
45 | Cn1ccnc1SCC(=O)Nc1ccc2c(c1)OCCO2 | – | 2510 nM (active)
46 | COc1ccc(/C=N/NC(=O)c2ccc3c(c2)OCCO3)c(OC)c1 | 1.01% | –
47 | Cc1ccc(C(=O)Oc2coc(CSc3nnc(NC(=O)c4cccs4)s3)cc2=O)cc1C | 2.51% | –
48 | CCOC(=O)c1ccc(NC2Nc3cc(C)nn3S2)cc1 (stereo not given) | -8.1% | –
49 | Cc1ccn2cc(C(=O)NC3CCN(Cc4ccccc4)CC3)nc2c1 | -8.26% | –
50 | COc1cc(OC)c(NS(=O)(=O)c2cn(C)cn2)cc1Cl | -0.424% | –
51 | Cc1ccc(-c2csc(-c3c[nH]c4ccccc34)n2)cc1 | – | 2510 nM (active)
52 | COc1ccc(-c2nn(-c3ccccc3)cc2/C=C\C(=O)Nc2ccc(C(=O)O)cc2)cc1 | -2.58% | –
53 | CCCc1nc2ccccc2c(=O)n1NC(=O)c1c(O)c2ccccc2[nH]c1=O | -0.479% | –
54 | CN1CCN(c2ccc(NC(=O)c3ccc4c(c3)[nH]c(=O)n4Cc3ccc(F)cc3)cc2)CC1 | -10.7% | –
55 | O=C(c1cc(-c2cccc(O)c2)on1)N1CCc2ccccc2C1 | -2.35% | –
56 | CC1CCCC(NC(=O)c2cc(S(=O)(=O)N3CCCCC3)ccc2Cl)C1C (stereo not given) | -10.7% | –
57 | Cc1ccccc1C(=O)NC(=S)Nc1ccc(N2CCN(C(=O)c3ccccc3)CC2)cc1 | -8.82% | –
58 | Cc1ccc(S(=O)(=O)NCC(=O)Nc2ccc3c(c2)OCCO3)cc1 | 0.138% | –
59 | Cc1cccc(-c2noc(CCC(=O)NC3CCCC3)n2)c1 | 10.7% | –
60 | Cc1cc(C)nc(Nc2n[nH]c(-c3ccccc3N)n2)n1 | – | 501 nM (active)
61 | O=C(CCNS(=O)(=O)c1ccccc1C(F)(F)F)Nc1ccncc1 | -2.35% | –
62 | O=C(NCCC1=CCCCC1)C1CCN(Cc2cnn(-c3ccccc3)c2-n2cccc2)CC1 | -1.15% | –
63 | COc1ccc(OC)c(/C=N/NC(=O)c2ccc[n+](CC(=O)c3ccccc3)c2)c1 | 10.5% | –
64 | Cc1nc(-c2ccc(F)cc2)c(CC(=O)N(C)CC(=O)Nc2c(C)cccc2C)s1 | 7.06% | –
65 | CC(=O)Oc1ccc2c(c1)C(=O)c1ccccc1C2=O | 13.4% | –
66 | CC1=NN(C(N)=S)C(=O)C1N=Nc1cc(Cl)ccc1Cl (stereo not given) | -0.446% | –

Row | Compound | activation, negative = inhibition | Potency
67 | O=C1C=C(c2cc(C(F)(F)F)cc(C(F)(F)F)c2)C[C@@H](c2ccc3c(c2)OCO3)C1 | -9.28% | –
68 | CCOC(=O)N1CCN(C(=O)COC(=O)c2cccc(S(C)(=O)=O)c2)CC1 | 0.715% | –
69 | COc1ccc(C(=O)CSc2nnc(NC(=O)C3CC(=O)N(c4cccc(OC)c4)C3)s2)cc1 (stereo not given) | -1.42% | –
70 | CC(=O)c1ccc(OCCCC(=O)Nc2ccc(C)c(S(=O)(=O)N3CCOCC3)c2)cc1 | -10.3% | –
71 | C=CCn1c(SCC(=O)Nc2ccc(NC(C)=O)cc2)nc2sc(C)c(C)c2c1=O | -8.33% | –
72 | Nc1c(-c2cccc(Cl)c2)cnn1-c1cccc([N+](=O)[O-])c1 | 10.8% | –
73 | Cc1sc(NC(=O)c2ccc3ncsc3c2)c(C(N)=O)c1C | – | 1580 nM (active)
74 | Cc1c(NC(=O)Nc2ccccc2)cccc1[N+](=O)[O-] | -9.25% | –
75 | CCn1ccnc1CN(C)C(=O)c1cc(COc2ccc(-n3cncn3)cc2)on1 | -0.6% | –
76 | O=C(Nc1ncccc1O)c1ccc(C(=O)c2ccccc2)cc1 | – | 4470 nM (active)
77 | O=S(=O)(NCc1ccc2c(c1)OCO2)c1cccc2nsnc12 | 1.17% | –
78 | O=C(CNC(=O)c1ccccc1)NCC(=O)OCC(=O)c1ccccc1 | -4.76% | –
79 | CCOC(=O)CSc1nnc(-c2ccncc2)o1 | -6.83% | –
80 | COc1ccccc1N1CCN(/N=C/c2ccc(O)cc2O)CC1 | – | 3160 nM (active)
81 | Cc1ccc(OCc2cc(C(=O)N(C)CCc3ccccc3)no2)cc1C | – | 3980 nM (active)
82 | Cc1ccn(-c2cccc(-n3ccc(C)n3)n2)n1 | – | 2820 nM (active)
83 | CCOc1ccc(NC(=O)CN(C)C(=O)Cc2sc(C)nc2-c2ccc(F)cc2)cc1OCC | -1.33% | –
84 | Cc1nc(C)c(-c2csc(NCCc3ccccc3)n2)s1 | -3.17% | –
85 | COc1ccc(S(=O)(=O)N2CCOCC2)cc1NC(=O)Cc1coc2cc(C)ccc12 | -2.27% | –
86 | CCCCCCCC(=O)OC(CN1CCCCCC1)CN1CCCC1=O (stereo not given) | 0.284% | –
87 | COc1cc(/C=C2\SC(=O)NC2=O)ccc1OCc1ccc(Cl)nc1 | -1.24% [at 1.84 µM] | –
88 | O=C(CSc1nnc(Nc2ccccc2F)s1)NC1CCCC1 | 19.2% | –

Row | Compound | activation, negative = inhibition | Potency
89 | Cc1ccccc1-c1cc(C(=O)NCc2cccs2)n(CC2CC(c3cccnc3)=NO2)n1 (stereo not given) | -2.65% | –
90 | COc1ccccc1-c1nnc(SCC(=O)N2CC(C)CC(C)C2)o1 (stereo not given) | -1.74% | –
91 | N#Cc1ccc(C2N=C(c3ccccc3)NO2)cc1 (stereo not given) | – | 1780 nM (active)
92 | Cc1ccc(-n2c(C)cc(C(=O)CN3C(=O)C(=O)N(C4CCCC4)C3=O)c2C)cc1 | 0.731% | –
93 | O=C(c1cn(-c2ccccc2)nc1-c1cccnc1)N1CCN(S(=O)(=O)c2ccccc2F)CC1 | 0.673% | –
94 | Cc1ccccc1NC(=O)Cc1nc(COC(=O)c2ccc(C(F)(F)F)cc2)cs1 | 1.76% | –
95 | COc1ccc(OCc2cc(C(=O)N3CCCC3)no2)c2ccccc12 | – | 3980 nM (active)
96 | Cc1ccc(NC(=O)c2cccc(S(=O)(=O)N3CCCc4ccccc43)c2)nc1 | 0.722% | –
97 | O=C1c2ccccc2C(=O)N1CCC#Cc1ccc2cc(C3(O)CCCCC3)oc(=O)c2c1 | -4.71% | –
98 | Cc1ccc(-n2nc3ccc(NC(=O)/C=C/c4ccco4)cc3n2)cc1C | 15.4% | –
99 | COc1ccccc1-c1sc2ccccc2c1-c1ccc(Br)nc1 | -7.9% | –
100 | CCOc1ccc(NC(=S)N2CCC(NC(=O)c3ccccc3)CC2)cc1 | 1.98% | –
101 | COc1ccc(Nc2ncc(F)c(N3CCOCC3)n2)cc1 | – | 891 nM (active)
102 | COC(=O)c1cc2c(ccn2C)n1C | -7.96% | –
103 | COc1ccc(NS(=O)(=O)c2cc(NC(=O)CC(=O)c3ccc([N+](=O)[O-])cc3)ccc2C)cc1 | -2.92% | –
104 | COc1ccc2[nH]cc(CCN3C(=O)c4ccc(C(=O)O)cc4C3=O)c2c1 | – | 1000 nM (active)
105 | CC(NCC(=O)Nc1ccccc1C(=O)NC1CC1)c1ccccc1Cl (stereo not given) | -1.93% | –
106 | CC(OC(=O)c1ccccc1NCCO)C(=O)Nc1ccnn1C(C)C (stereo not given) | 4.57% | –
107 | COc1ccc(S(=O)(=O)N2CCOCC2)cc1C(=O)Nc1nc2ccccc2s1 | -0.0677% | –
108 | O=C(Nc1nnc(-c2ccc(F)cc2)s1)c1c(F)cccc1Cl | 0.179% | –
109 | COc1ccc(-c2nnc(SC(C)C(=O)NC3CC3)o2)cc1 (stereo not given) | 3.52% | –
110 | C/C(=N\NC(=O)Cc1ccc(Cl)cc1)c1ccccn1 | -17% | –
